Screens from PubChem BioAssay.
TRb-SRC2 inh: disrupts binding of human TR beta to SRC2; AID 1469; Potency, µM (titrated, usually from 106 µM), for inactives: top-dose activity change, negative = inhibition, usual class: inhibitors; TRbeta-SRC2 peptide binding, fluorescence polarization; receptor liganded with 1 µM T3; actives 0.065% (n = 280,000);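 further: plate controls were bound peptide for no effect and peptide without receptor for full effect; nearly all actives have a fitted effect of over 50% in size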
Target sequence (P10828 whole entry, looked up): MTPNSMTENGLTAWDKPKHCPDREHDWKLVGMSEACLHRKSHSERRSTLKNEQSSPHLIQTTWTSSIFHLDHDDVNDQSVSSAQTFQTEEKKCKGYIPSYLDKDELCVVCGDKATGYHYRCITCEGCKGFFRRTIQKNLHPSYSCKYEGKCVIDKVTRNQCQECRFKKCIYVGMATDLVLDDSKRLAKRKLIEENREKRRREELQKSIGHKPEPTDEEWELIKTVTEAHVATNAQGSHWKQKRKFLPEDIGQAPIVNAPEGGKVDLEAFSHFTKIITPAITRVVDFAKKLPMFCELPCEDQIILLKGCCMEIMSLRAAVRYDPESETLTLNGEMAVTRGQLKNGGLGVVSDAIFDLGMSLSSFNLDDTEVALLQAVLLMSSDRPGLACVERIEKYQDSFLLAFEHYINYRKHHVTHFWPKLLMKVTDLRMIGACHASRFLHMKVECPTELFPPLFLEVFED
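Fluorescence polarization of 20 nM Texas Red SRC2 peptide with 0.6 uM human TRb ligand-binding domain, in Tris buffer with 1uM T3 and 5% DMSO. Incubated 5 hr ambient; normalized to unbound and bound controls.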
TR SRC2 fluor cs: counter-screen for TRb-SRC2 inhibitors: fluorescence interference | TRb/SRC2 Texas Red total fluorescence interference | Potency, µM (top dose mostly 106 µM), inactives show at the top dose fluorescence change, negative = quenching | actives 0.29% (n = 280,000) | AID 1479; active means well fitted curve in either direction with a large enough effect; inconclusive means small, poorly fitted or top-dose-only effect
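Flags fluorescent or light-absorbing compounds by total fluorescence, S + 2P, at 555 nm excitation and 632 nm emission. Mixture: 20 nM Texas Red SRC2 peptide, 0.6 uM human TRb LBD, 1 uM T3, 5% DMSO; compound exposure 5 h at ambient temperature.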
Tau fibril FP: tau fibrillization inhibition (FP); P10636; K18 P301L tau heparin fibrillization, Alexa594 FP, 6 h; Potency, µM (series often up to 57.7 µM), for inactives: at the top dose activity, negative = inhibition, actives largely listed as inhibitors; actives 0.39% (n = 280,000); AID 1468; further: nearly all actives have a fitted effect of over 55% in size
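Read-out: fluorescence polarization of Alexa 594-labeled tau (0.24 uM), 555 nm excitation, 632 nm emission. Mixtures held 15 uM unlabeled K18 P301L, compound and 20 uM heparin, pH 7 acetate buffer, incubated 6 hr at 37 C.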
GoLoco inh red: inhibitors of human Gai1-RGS12 GoLoco interaction (red fluorophore); Potency, µM (titrated, usually from 61.6 µM), for inactives: at the highest dose activity, negative = inhibition, usual class: inhibitors; Gai1:RGS12 GoLoco peptide FP, rhodamine, 10 min; actives 0.44% (n = 230,000); P63096; active means well fitted inhibition curve with a large enough effect, not every such curve was filed as active; inactive means no such curve, though single readings can be large or run the other way; further: nearly all actives have a fitted effect of over 30% in size
Tau fibril ThT: inhibitors of human tau fibril formation, thioflavin T binding | P10636 | recombinant tau K18 P301L, heparin-induced fibrillization, ThT fluorescence | Potency, µM (series often up to 57.4 µM), without a hit: at the highest dose activity, negative = inhibition, usual class: inhibitors | actives 2.1% (n = 270,000) | AID 1460; further: nearly all actives have a fitted effect of over 55% in size
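Fibril formation assay: tau K18 P301L at 15 uM with trace Alexa 594 label, heparin inducer 20 uM, pH 7 sodium acetate buffer, 37 C for 6 hr; endpoint ThT signal.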
Tau fluor counter: counter-screen for tau fibril formation inhibitors | tau K18 P301L (four-repeat tau fragment) Alexa594 fluorescence, heparin fibrillization | Potency, µM (top dose mostly 57.7 µM), for the others: top-dose activity change, negative = decrease | actives 0.93% (n = 280,000) | AID 1463; further: nearly all actives have a fitted effect of over 55% in size
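Human K18 P301L tau (15 uM unlabeled plus 0.24 uM Alexa 594-labeled, final) in 100 mM sodium acetate pH 7 was mixed with compound and 20 uM heparin and incubated 6 hr at 37 C.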
The depositor's hits bear a star; ? = inconclusive; nt = no result shown; [ ] = another dose, or the depositor's remark. Sampled rows, rich in hits. Any-hit rate of the full collection: about 3.1%. Unless noted, the call rests on the fitted dose curve; in most records, active means well fitted curve in the direction sought with a large enough effect; inconclusive means small, poorly fitted or top-dose-only effect, or another doubt; inactive means no such curve, though single readings can be large; an effect the other way counts as inactive or inconclusive. Unless noted, on the % scale 0 is the no-effect control and ±100 the full control effect; potency means the concentration at half of the fitted maximal effect.

SMILES	TRb-SRC2 inh	TR SRC2 fluor cs	Tau fibril FP	GoLoco inh red	Tau fibril ThT	Tau fluor counter
O=C(N/N=C/c1ccc(N2CCCCC2)o1)c1ccccc1	10%	-1%	2%	-2%	?	-3%
CC1CN(C(=O)C(C)Sc2nnnn2C)CC(C)O1 (stereo not drawn)	-2%	3%	2%	11%	-1%	0%
c1ccc(Nc2c(-c3c[nH]c4ccccc34)nc3ccccn23)cc1	-1%	0%	?	nt	?	13µM*[quencher]
CCOc1ccc(NC(=O)Nc2ccc3snnc3c2)cc1	-5%	-3%	?	nt	-6%	5µM*[quencher]
Cc1ccc(C(=O)N/C(=C\c2ccc(-c3ccc([N+](=O)[O-])cc3)o2)C(=O)NC2CCS(=O)(=O)C2)cc1 (stereo not drawn)	-5%	-2%	9%	29%	6.3µM*	?
Cc1ccc(C(=O)Nc2ccc(N3CCN(C(=O)c4ccco4)CC3)cc2)cc1	6%	-3%	3%	7%	?	-24%
CN=C(Nc1cc(Cl)ccc1Cl)SC1CC(=O)N(c2ccc(C(=O)OC)cc2)C1=O (stereo not drawn)	3%	-10%	28µM*	8%	7%	?
CCn1c(C)[n+](CC)c2ccc(C(=O)N(C)c3ccccc3)cc21	4%	0%	-7%	10%	-13%	-11%
N#CCSc1nc2c(c(C3CC=CCC3)c1C#N)CCC2 (stereo not drawn)	-5%	2%	-9%	2%	?	-22%
CCc1ccc(NCc2nc3ccccc3c(=O)[nH]2)cc1	-1%	-2%	11%	-2%	?	-29%
Cc1ccc(Cl)cc1NC1=C/C(=N\S(=O)(=O)c2cccs2)c2ccccc2C1=O	-22%	4%	-2%	67%	4.5µM*	?
Oc1ccc(/C=N/Nc2ccc3ccccc3c2)c(O)c1	-2%	1%	?	9%	18µM*	20µM*[quencher]
Oc1ccc(NCc2ccc(OCc3ccccc3Cl)cc2)cc1	-1%[11.2 µM]	-2%[11.2 µM]	?	nt	14µM*	7.9µM*[quencher]
COc1ccc2[nH]c3c4c(ccc3c2c1)C(=O)C=CC4=O	-7%	-14%	11µM*	22µM*	3.5µM*	2µM*[quencher]
CCN(CC)CCCC(C)n1c(-c2ccccc2)nc2c(N(CCOC)CCOC)nc(C)nc21 (stereo not drawn)	4%	0%	-2%	1%	-2%	-1%
COC(=O)CCc1nc2ccccc2[nH]c1=O	-6%	1%	-1%	5%	-6%	0%
Cc1nnc(NC(=O)CCN2C(=O)/C(=C\c3ccccc3)SC2=S)s1	0%	2%	-10%	8%	?	-8%
Cc1ccc(N2C(=N)SCC2=O)cc1Cl	8%	-2%	3%	3%	1%	1%
CC(=O)C1=C(C)NC(SCC(=O)c2ccc(F)cc2)=C(C#N)C1c1ccco1 (stereo not drawn)	-3%	-7%	-5%	-1%	16µM*	?
Cc1ccc(-c2nnc(SCC(=O)Nc3ccc4c(c3)oc3ccccc34)n2C)c(Cl)c1	4%	1%	-2%	-11%	-18%	-29%
C/C(=N\Nc1nc2c(s1)CCCC2)c1ccc(Cl)cc1	1%	-4%	-12%	0%	14µM*	25µM*[quencher]
CCOC(=O)c1ccc(N/N=C/c2cc(Br)cc([N+](=O)[O-])c2O)cc1	2%	-5%	-6%	9%	0.45µM*	0.71µM*[quencher]
COC(=O)c1ccc(C(=O)OC)c(NC(=O)CSCc2ccc(Br)cc2)c1	4%	-5%	4%	8%	-13%	-21%
CC1=C(C#N)c2nc(N)c(C#N)c(C)c2/C1=C\c1ccc(-c2ccccc2C(=O)O)o1	?	?	?	55%	8.9µM*	?
CCOC(=O)c1sc(NC(=O)CCN2CCCCCC2)c(C(=O)OCC)c1C	0%	-3%	9%	8%	-15%	7%
Oc1ccc(-c2n[nH]c(C(F)(F)F)c2-c2ccccc2)c(O)c1	3%	1%	8%	3%	5%	?
CC(/C=C1\SC(=O)N(CC(=O)Nc2ccc(O)cc2)C1=O)=C\c1ccccc1	-14%	-1%	-8%	-111%	6%	-5%
